HepG2 tox – qHTS for Inhibitors of TGF-b: Cytotox Counterscreen | HepG2 CAGA-GFP viability, ATP luminescence, 18 h | Potency, µM (doses to about 46.1 µM), for the others: top-dose activity change, negative = cytotoxicity, actives largely listed as cytotoxic | hit rate 0.76% among 410,000; further: potency means the concentration at half of the fitted maximal effect
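CellTiter-Glo luminescence gave cytotoxicity after 18 hours at 37 degrees C. The cells were HepG2 CAGA-GFP in 1% FBS DMEM, stimulated with 500 pg/mL TGF-beta after compound addition. %Activity was normalised to no-cell wells (complete cell-killing) and DMSO (no toxicity), and curves were fitted and classified.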
TGFb SMAD3 inh – qHTS for Inhibitors of TGF-b; HepG2 CAGA-GFP TGF-b/SMAD3 reporter, GFP fluorescence, 18 h; TGF-beta stimulated, 500 pg/mL final; AID 588855, 2011; hit rate 1.2% among 410,000; Potency, µM (doses to about 46.1 µM), for the others: at the highest dose activity, negative = inhibition, actives largely listed as inhibitors; further: potency means the concentration at half of the fitted maximal effect; on the % scale 0 is the no-effect control and ±100 the full control effect; nearly all actives have a fitted effect of over 65% in size
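Cell-based qHTS in HEPG2 carrying a CAGA-GFP Smad reporter; compounds added before 500 pg/mL final TGF-beta, 18 h incubation at 37 degrees C, GFP fluorescence quantified per cell by imaging cytometry.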
IL-1B inflam inh – qHTS for Inhibitors of Inflammasome Signaling: IL-1-beta AlphaLISA Primary Screen | AID 743279, 2014 | THP-1 LPS/ATP IL-1B secretion, AlphaLISA, 16 h; hits give low values | hit rate 4.7% among 360,000 | activity change, % at 57.5 µM; in the data active means activity change below about -50%; inconclusive means mostly about -30% to -49%; further: on the % scale 0 is the no-effect control and ±100 the full control effect
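Secreted IL-1B measured by AlphaLISA bead assay after 16 h compound exposure of THP-1 cells; compounds (final up to 57.5 uM) added 1 h before LPS (250 ng/mL) and ATP (1.25 mM) stimulation; lower signal means less secretion.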
TDP1 cell noCPT – qHTS for Inhibitors of human tyrosyl-DNA phosphodiesterase 1 (TDP1): qHTS in cells in absence of CPT. DT40 Tdp1-/- hTDP1 cells, no CPT, ATP luminescence, 48 h. Potency, µM (highest dose often 46.2 µM), inactives show at the highest dose activity change, negative = growth inhibition, actives largely listed as inhibitors. hit rate 15% among 420,000; further: potency means the concentration at half of the fitted maximal effect; on the % scale 0 is the no-effect control and ±100 the full control effect; nearly all actives have a fitted effect of over 55% in size
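Chicken DT40 Tdp1-/- cells complemented with human TDP1, screened without camptothecin (DMSO vehicle only), 400 cells/well. Compounds pin-transferred, cells incubated at 37 °C for at least 48 hr. Growth read as ATP-dependent luminescence (CellTiter-Glo, 30 min at RT).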
TDP1 inh – qHTS Assay for Inhibitors of Tyrosyl-DNA Phosphodiesterase (TDP1); recombinant TDP1, AlphaScreen DNA substrate cleavage; Potency, µM (highest dose often 130 µM), for the others: at the highest dose activity change, negative = inhibition, hits mostly inhibitors; hit rate 0.28% among 350,000; AID 485290, 2010; further: potency means the concentration at half of the fitted maximal effect; on the % scale 0 is the no-effect control and ±100 the full control effect; nearly all actives have a fitted effect of over 40% in size
Target sequence (Q9NUW8 whole entry, looked up): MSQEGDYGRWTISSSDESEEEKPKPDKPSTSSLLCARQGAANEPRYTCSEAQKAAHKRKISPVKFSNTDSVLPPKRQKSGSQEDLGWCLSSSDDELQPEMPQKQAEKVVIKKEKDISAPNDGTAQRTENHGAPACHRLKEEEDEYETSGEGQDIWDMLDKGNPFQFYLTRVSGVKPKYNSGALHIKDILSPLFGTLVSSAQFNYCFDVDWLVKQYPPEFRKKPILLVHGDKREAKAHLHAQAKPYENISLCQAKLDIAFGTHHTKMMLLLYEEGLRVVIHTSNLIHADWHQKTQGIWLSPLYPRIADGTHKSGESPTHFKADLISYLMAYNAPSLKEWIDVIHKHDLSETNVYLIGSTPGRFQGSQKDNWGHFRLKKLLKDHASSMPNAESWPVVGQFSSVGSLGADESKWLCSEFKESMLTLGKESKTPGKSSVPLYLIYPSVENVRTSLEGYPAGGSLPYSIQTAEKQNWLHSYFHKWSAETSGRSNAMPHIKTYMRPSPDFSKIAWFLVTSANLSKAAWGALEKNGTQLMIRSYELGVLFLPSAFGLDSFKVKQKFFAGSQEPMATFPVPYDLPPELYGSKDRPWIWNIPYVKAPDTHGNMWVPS
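Signal: AlphaScreen proximity between streptavidin donor and anti-FITC acceptor beads on intact substrate. Reaction: Tdp1 1 nM, substrate 15 nM final, 5 min RT after 15 min compound preincubation.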
TDP1 cell CPT – qHTS for Inhibitors of human tyrosyl-DNA phosphodiesterase 1 (TDP1): qHTS in cells in presence of CPT. chicken DT40 Tdp1-/-;hTDP1 cells + 20 nM CPT, ATP luminescence, 48 h. Potency, µM (top dose mostly 46.2 µM), for the others: at the highest dose activity change, negative = growth inhibition, most hits filed as inhibitors. hit rate 12% among 420,000; further: potency means the concentration at half of the fitted maximal effect; on the % scale 0 is the no-effect control and ±100 the full control effect; nearly all actives have a fitted effect of over 55% in size
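Chicken DT40 Tdp1-/- cells complemented with human TDP1, 400 cells/well, exposed to compounds plus 20 nM camptothecin for at least 48 h at 37 C; viability read as ATP content by CellTiter-Glo luminescence.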
Numbers without * were called inactive; ? = inconclusive; / = not tested or not shown; [ ] = another dose, or the depositor's remark. This is a sample that favours compounds with a hit; in the whole collection about 18% have one here. Unless noted, the call rests on the fitted dose curve; in most records, active means well fitted curve in the direction sought with a large enough effect; inconclusive means small, poorly fitted or top-dose-only effect, or another doubt; inactive means no such curve, though single readings can be large; an effect the other way counts as inactive or inconclusive.

SMILES	HepG2 tox	TGFb SMAD3 inh	IL-1B inflam inh	TDP1 cell noCPT	TDP1 inh	TDP1 cell CPT
COc1ccc(C(CCN2CCCC2)c2c(OC)cc(OC)c3c(-c4ccccc4)cc(=O)oc23)cc1 (centres undefined)	-41%	?	-6	16µM*	10%	?
COc1ccc(NC(=O)c2ccco2)cc1NC(=O)c1cc2ccccc2o1	-6%	-2%	11	15µM*	8%	23µM*
CCOC(=O)c1cc(-c2ccncc2)nc2c1c(C)nn2C	-39%	16%	?	18µM*	-4%	?
CCOC(=O)c1nc(Nc2cc(Cl)ccc2OC)c2ccccc2n1	4%	33%	8	?	/	?
O=C(O)CNC(=O)CC1S/C(=N/N=C2/NC(=O)CS2)NC1=O (centres undefined)	-14%	0%	25	-1%	40µM*	6%
Cn1c2nc(=O)n(-c3ccccc3)c(=O)c-2nc2c1CCCC2	-47%	-18%	11	?	/	21µM*
O=C1N[C@@H](Cc2ccccc2)COC(=O)[C@@H](Cc2ccc(F)cc2)CC/C=C/C[C@H]1CC(=O)N(CCO)Cc1ccccc1	-17%	?	-21	6.5µM*	2%	?
CCSc1ncc(Cl)c(C(=O)Nc2ccc(S(=O)(=O)Nc3onc(C)c3C)cc2)n1	2%	8%	16	0%	2%	-24%
COc1cc(C(=O)/C=C/c2cccnc2)ccc1O	-93%	?	-99*	18µM*	/	?
COc1ccc(/C(N)=N/OC(=O)c2cccs2)cc1OC	10%	1%	?	?	3%	12µM*
CCOC(=O)c1c(NC(=O)CSc2nncs2)sc(C)c1-c1ccccc1	0%	11µM*	-15	?	-3%	?
COc1ccc(CCNC(=O)C2CC(c3ccc(C(F)(F)F)cc3)=NO2)cc1 (centres undefined)	-22%	-14%	5	15µM*	1%	?
Cn1c(=O)n(C)c2cc(S(=O)(=O)NCCc3ccccc3)ccc21	-17%	-5%	18	23µM*	4%	23µM*
Cc1ccc(CNC(=O)C2CC(c3ccc(C(F)(F)F)cc3)=NO2)o1 (centres undefined)	-1%	-13%	-3	7.3µM*	-7%	12µM*
CCCc1nc2ccccc2c(C(=O)OCC(=O)Nc2cccc(S(=O)(=O)N3CCOCC3)c2)c1CC	-19%	?	-10	?	3%	12µM*
COc1ccccc1P(=O)(c1ccccc1)c1ccccc1	-4%	-2%	7	-7%	/	-21%
CN(c1cccc(NC(=O)Nc2cccc(Cl)c2)c1)S(C)(=O)=O	-28%	?	-25	16µM*	3%	?
COC(=O)[C@]12CCCCC=C1N(Cc1ccc(Cl)cc1Cl)C(=O)[C@H](CC(=O)NCc1cccs1)C2	/	/	0	23µM*	/	?
CCc1cc(C(=O)NCC2Cc3cc(-c4ccccc4C(C)=O)ccc3O2)no1 (centres undefined)	/	/	/	?	/	-10%[9.04 µM]
Fc1ccc(Nc2ccnc(-c3ccoc3)n2)cc1	/	/	/	-4%	/	-22%
NS(=O)(=O)c1ccc(CCNC(=O)c2ccc([N+](=O)[O-])s2)cc1	20µM*	?	25	?	/	16µM*
COc1ccc(Nc2ncnc3sccc23)cc1OC	4%	72%	-4	-18%	/	-24%
NS(=O)(=O)c1cc2c(cc1C(F)(F)F)N[C@H](Cc1ccccc1)NS2(=O)=O	/	/	/	/	14%[21 µM]	/
CS/C(N)=N/N=C/c1cc(C)ccc1O	-45%	?	-26	?	5%	-3%
Clc1ccccc1C1=Nn2c(nnc2-c2ccncc2)SC1	-26%	?	-86*	10µM*	7%	6.5µM*
SMILES	HepG2 tox	TGFb SMAD3 inh	IL-1B inflam inh	TDP1 cell noCPT	TDP1 inh	TDP1 cell CPT
O=C(Nc1nc(-c2ccc(F)c(F)c2)cs1)Nc1ccc(F)cc1F	11%	-10%	-8	0.65µM*	/	1.6µM*
CCc1cccc(NC(=O)CCc2nc3sc4c(c3c(=O)[nH]2)CCCC4)c1	0%	?	18	10µM*	/	8.2µM*
COc1ccc(C(=O)Nc2ccccc2-c2nnn(CC(=O)N3CCOCC3)n2)cc1	6%	-7%	0	?	4%	-27%
COc1cccc(-c2nc(NC(C)C)c3ccccc3n2)c1O	-55%	?	?	21µM*	11%	?
COC(=O)c1ccc(CN2CCOc3ccc(C(O)c4cccnc4)cc3C2)cc1 (centres undefined)	/	/	/	-17%	/	3%[9.04 µM]
CC(C)c1ccc(OCc2cc(=O)n3c4c(sc3n2)CCCC4)cc1	-9%	-37%	/	-4%	-1%	2%
Cc1sc2nc(SCc3ccccc3)n(Cc3ccco3)c(=O)c2c1C	1%	4%	18	-23%	-2%	-2%
C[C@H](CO)N1C[C@H](C)[C@@H](CN(C)S(=O)(=O)c2cccs2)Oc2c(NS(=O)(=O)c3ccc(F)cc3)cccc2C1=O	1%	1%	-8	?	1%	-30%
CCCCOc1ccc(NC2=NC3(CCCCC3)N=C(N)N2)cc1	-17%	-6%	-28	2.6µM*	9%	5.2µM*

High-throughput results from PubChem.
